# Assay results from PubChem BioAssay (NCI).
# The panel holds about 83,000 compounds, 20% with a hit somewhere; the sample as a whole holds those more often.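 Cell lines were cultured in 96-well plates, exposed to a single compound concentration, and assessed for percent growth 48 hours later.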 A number with no mark means an inactive call. Activity calls are given as the source filed them. Rule for the calls: active = growth percent below 10; inactive = the rest.
# Tested on: M14 melanoma
# Test: NCI-60 one-dose screen, 48 h (100 = growth as untreated, 0 = no growth, -100 = all killed)
# Settings: 10 µM unless noted
row,Structure (SMILES),growth
1,CCN(CC)c1ccc(/C=C2\Oc3ccc(O)c(I)c3C2=O)cc1,28.7%
2,CC1(c2ccc(Cl)cc2)OC(=O)CC(=O)O1,101%
3,Cc1csc(NC(c2ccccc2)c2c(C)nc3ccccn23)n1 (centres undefined),95.3%
4,COc1cc(-c2nc(N=Nc3c(O)[nH]c4ccc(Br)cc34)[nH]c(=O)c2C#N)cc(OC)c1OC,97.1%
5,O=C1/C(=C/c2ccc(Cl)cc2)CN(C(=O)CCN2CCC(=NO)CC2)C/C1=C\c1ccc(Cl)cc1,-45.2% (active)
6,Cc1ccc(-c2cc3nc(C(Cl)Cl)nc(-c4ccccc4C)n3n2)cc1,93.8%
7,Nc1cccc(-c2nc3sccn3c2-c2ccnc(NCCNS(=O)(=O)c3ccc(C(F)(F)F)cc3)n2)c1,53.6%
8,FC(F)(F)c1cccc(-c2cn3c(ccc4ccccc43)n2)c1,95.4%
9,CCCCCCN1CSC(=S)N(CCCCCC)C1,96.5%
10,Oc1ccc2cc(Br)ccc2c1-c1c(O)ccc2cc(Br)ccc12,58.9%
11,C=C(C)[C@@H]1C[C@H](O)Cc2cc(F)ccc2N1,88.6%
12,NC1=NC(SCc2ccccc2CCl)c2ncn(Cc3ccccc3CCl)c2N1 (centres undefined),40%
13,COc1ccc(C(=O)c2cc(OC)c(OC)c(OC)c2OC)cc1O,10.9%
14,CNc1ccc(Br)c2c1C(=O)c1ccccc1C2=O,118%
15,Cc1cc(N/N=C/c2nc(-c3ccccc3)oc2C)c2cc(Br)ccc2n1,91.6%
16,CC(C)(C)n1cc(-c2ccnc(NCCCNS(=O)(=O)c3ccccc3)c2)c(-c2cccc(O)c2)n1,34.1%
17,O=C1Nc2ccc(Cl)cc2C12Nc1cc(Cl)ccc1S2 (centres undefined),93.9%
18,O=C1/C(=C/c2ccccc2)CN(C(=O)CCN2CCC(=NO)CC2)C/C1=C\c1ccccc1,0.212% (active)
19,O=[N+]([O-])c1cccc(-c2nc3sccn3c2-c2ccnc(NCCCNS(=O)(=O)c3ccc(Cl)cc3)n2)c1,47%
20,Cc1ccc(S(=O)(=O)Nc2c(Br)cc(Br)cc2C(N)=O)cc1,94.5%

row,Structure (SMILES),growth
1,CN(C[C@H]1Cc2c(cccc2N2CCN(Cc3ccccn3)CC2)CN1)[C@H]1CCCc2cccnc21,62.3%
2,CC(C)(C)OC(=O)NC(CSCc1ccccc1)C(=O)ON1C(=O)CCC1=O (centres undefined),104%
3,COc1ccc(-c2ccc(-c3ccc(C(=N)N)s3)s2)cc1Cl,97.2%
4,O=[N+]([O-])c1ccc(C(c2ccccc2)c2ccccc2)cc1,105%
5,CCN(CC)c1ccc2[nH]c3c(C(N)=O)cc(=O)c(=O)c=3oc2c1,-7.36% (active)
6,CCNc1nc(S(=O)(=O)CC)nc2ccccc12,96.8%
7,CCC(=O)Oc1ccc(/C(=C(/C)Cc2cccc(OC)c2)c2ccc(OCCN(C)C)cc2)cc1,31.8%
8,Nc1nc(-c2ccccc2)c(CCCOc2ccc(NC(=O)CBr)cc2)c(=O)[nH]1,104%
9,CN(C)CCOC(=O)Nc1ccccc1Cl,100%
10,c1ccc(-c2nnc(-c3ccccn3)s2)nc1,82.8%
11,COc1ccc(-c2nc(N3CCCC3=O)sc2Br)cc1OC,116%
12,C=C1CCC2C3(C)COC(c4c(OC)cccc4OC)OC3CCC2(C)C1C/C=C1/C(=O)OCC1O (centres undefined),39.9%
13,c1cc2[nH]ncc2cc1-c1nc2ccc3[nH]ncc3c2c2c1CCC2,21%
14,COc1ccc2c(c1)[nH]c(=O)c1c3cc(OC)ccc3cn21,25.4%
15,NC(N)=Nc1nc2ccccc2o1,80%
16,Nc1ccc(C(=O)CSc2nc3ccccc3[nH]2)cc1,108%
17,CC(C)(C)n1cc(-c2ccnc(NCCCNS(=O)(=O)c3ccc(F)cc3)c2)c(-c2cccc(O)c2)n1,29%
18,COc1ccccc1CNCCCN1C(=O)c2ccc3c4c(ccc(c24)C1=O)C(=O)N(CCCNCCCCNCCCN)C3=O,-70.8% (active)
19,O=C(CCl)N(C1CCCCC1)C1CCCCC1,96.2%
